Holding throughout (test): DAPPL (digital affinity profiling via proximity ligation, sequencing); 10 mM Tris-HCl pH 7.5, 50 mM NaCl, 1 mM DTT, 4% glycerol, room temperature, 30 min; GST-TFs on glutathione beads, 16-mer random dsDNA library, 0.1% formaldehyde crosslink after washing; high values mean tight binding
One test addresses T1, FLI1 (Homo sapiens, UniProt Q01543 1-452).
T1 sequence: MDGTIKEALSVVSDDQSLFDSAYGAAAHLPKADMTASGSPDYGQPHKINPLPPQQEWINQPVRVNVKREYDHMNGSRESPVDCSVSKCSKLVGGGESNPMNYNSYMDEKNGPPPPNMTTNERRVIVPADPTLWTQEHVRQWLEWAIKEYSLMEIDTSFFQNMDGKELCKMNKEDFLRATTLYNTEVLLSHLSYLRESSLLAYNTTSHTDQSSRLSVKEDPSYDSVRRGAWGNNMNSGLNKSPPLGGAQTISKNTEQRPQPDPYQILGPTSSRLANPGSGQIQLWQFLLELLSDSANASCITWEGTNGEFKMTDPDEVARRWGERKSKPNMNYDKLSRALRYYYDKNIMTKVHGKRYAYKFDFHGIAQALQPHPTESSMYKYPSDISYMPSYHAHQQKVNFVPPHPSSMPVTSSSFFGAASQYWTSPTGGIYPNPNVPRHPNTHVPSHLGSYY
Conditions: protein: recombinant; tags: N-terminal GST; dsDNA, one strand shown. Put shortly: (§1)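 Sequencing on an Illumina NextSeq500 followed washing, crosslinking with 0.1% formaldehyde, proximity ligation (BsaI/T4 ligase, 1 h, 37 °C) and PCR amplification of pools that had been incubated for 30 min at room temperature with 200 nmole of a random double-stranded 16-mer DNA library in Tris/NaCl/DTT/glycerol buffer. Each pool held DNA-barcoded human transcription factors, expressed in yeast as GST fusions and captured on glutathione beads, plus a tag-only sample. Binding signal is a hexamer's read frequency for a factor divided by its frequency in the tag-only sample.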

The target in another test is T2, ELK1 (Homo sapiens, UniProt P19419 1-428).
T2 sequence: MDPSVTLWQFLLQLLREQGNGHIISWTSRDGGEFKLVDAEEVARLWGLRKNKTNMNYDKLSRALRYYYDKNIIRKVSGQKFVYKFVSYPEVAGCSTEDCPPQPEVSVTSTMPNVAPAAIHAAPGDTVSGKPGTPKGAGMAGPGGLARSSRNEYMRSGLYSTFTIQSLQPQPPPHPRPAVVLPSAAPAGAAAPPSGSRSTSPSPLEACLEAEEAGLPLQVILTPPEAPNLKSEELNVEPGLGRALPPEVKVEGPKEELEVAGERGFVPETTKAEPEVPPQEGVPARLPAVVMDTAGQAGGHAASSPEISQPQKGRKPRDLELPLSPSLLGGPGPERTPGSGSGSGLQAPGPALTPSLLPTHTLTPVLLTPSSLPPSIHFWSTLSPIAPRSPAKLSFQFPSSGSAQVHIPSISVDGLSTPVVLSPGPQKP
The conditions noted are these: protein: recombinant; tags: N-terminal GST; dsDNA, one strand shown. Put shortly:
as §1

The target of another test is T3, GABPA (Homo sapiens, UniProt Q06546 1-454).
T3 sequence: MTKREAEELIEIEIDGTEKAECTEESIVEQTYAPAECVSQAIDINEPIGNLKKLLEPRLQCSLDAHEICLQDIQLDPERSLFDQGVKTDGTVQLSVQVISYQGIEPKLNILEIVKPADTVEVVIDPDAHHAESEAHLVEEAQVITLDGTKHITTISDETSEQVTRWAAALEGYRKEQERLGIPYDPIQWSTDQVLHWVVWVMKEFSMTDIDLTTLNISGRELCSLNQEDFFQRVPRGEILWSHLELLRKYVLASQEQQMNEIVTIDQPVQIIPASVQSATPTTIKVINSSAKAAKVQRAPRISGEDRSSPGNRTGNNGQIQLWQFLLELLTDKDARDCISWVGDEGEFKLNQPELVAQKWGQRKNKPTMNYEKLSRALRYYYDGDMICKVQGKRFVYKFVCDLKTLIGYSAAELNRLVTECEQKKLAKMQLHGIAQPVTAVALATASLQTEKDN
Conditions: protein: recombinant; tags: N-terminal GST; dsDNA, one strand shown. Put shortly: as §1

In a further test the target is T4, ERG (Homo sapiens, UniProt P11308 1-479).
T4 sequence: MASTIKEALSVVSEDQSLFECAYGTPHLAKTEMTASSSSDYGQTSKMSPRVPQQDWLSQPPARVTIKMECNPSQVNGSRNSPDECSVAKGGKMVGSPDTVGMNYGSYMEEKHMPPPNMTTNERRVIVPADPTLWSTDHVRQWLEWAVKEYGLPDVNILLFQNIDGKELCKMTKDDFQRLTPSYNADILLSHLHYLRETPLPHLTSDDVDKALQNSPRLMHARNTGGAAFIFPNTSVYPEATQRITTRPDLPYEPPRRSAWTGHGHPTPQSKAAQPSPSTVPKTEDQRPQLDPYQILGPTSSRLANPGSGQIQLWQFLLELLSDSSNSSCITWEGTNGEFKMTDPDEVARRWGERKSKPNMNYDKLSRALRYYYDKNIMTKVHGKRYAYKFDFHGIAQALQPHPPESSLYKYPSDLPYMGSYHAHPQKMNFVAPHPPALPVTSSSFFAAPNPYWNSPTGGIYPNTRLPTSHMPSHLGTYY
The conditions noted are these: protein: recombinant; tags: N-terminal GST; dsDNA, one strand shown. The method, boiled down: as §1

The next test deals with ELF1 (Homo sapiens, UniProt P32519 1-619). Conditions: protein: recombinant; tags: N-terminal GST; dsDNA, one strand shown. The method, boiled down: as §1
Sequence of ELF1 (P32519 whole entry): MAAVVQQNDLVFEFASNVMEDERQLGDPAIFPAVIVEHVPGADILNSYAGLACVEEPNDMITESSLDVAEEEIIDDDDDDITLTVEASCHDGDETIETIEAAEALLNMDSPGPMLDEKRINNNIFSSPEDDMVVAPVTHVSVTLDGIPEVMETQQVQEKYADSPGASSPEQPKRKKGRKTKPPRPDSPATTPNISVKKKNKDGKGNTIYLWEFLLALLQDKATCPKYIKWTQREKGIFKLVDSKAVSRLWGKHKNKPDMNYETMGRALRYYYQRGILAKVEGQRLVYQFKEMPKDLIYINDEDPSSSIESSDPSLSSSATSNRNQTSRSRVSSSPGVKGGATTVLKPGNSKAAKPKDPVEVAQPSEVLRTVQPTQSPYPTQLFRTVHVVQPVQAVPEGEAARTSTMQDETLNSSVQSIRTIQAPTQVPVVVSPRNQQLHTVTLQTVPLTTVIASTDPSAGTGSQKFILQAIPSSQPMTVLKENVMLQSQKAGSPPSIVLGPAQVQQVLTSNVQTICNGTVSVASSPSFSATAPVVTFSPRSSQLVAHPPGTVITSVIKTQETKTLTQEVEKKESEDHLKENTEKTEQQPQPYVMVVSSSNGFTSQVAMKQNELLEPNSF
The target in the next test is T5, EHF (Homo sapiens, UniProt Q9NZC4 1-300).
T5 sequence: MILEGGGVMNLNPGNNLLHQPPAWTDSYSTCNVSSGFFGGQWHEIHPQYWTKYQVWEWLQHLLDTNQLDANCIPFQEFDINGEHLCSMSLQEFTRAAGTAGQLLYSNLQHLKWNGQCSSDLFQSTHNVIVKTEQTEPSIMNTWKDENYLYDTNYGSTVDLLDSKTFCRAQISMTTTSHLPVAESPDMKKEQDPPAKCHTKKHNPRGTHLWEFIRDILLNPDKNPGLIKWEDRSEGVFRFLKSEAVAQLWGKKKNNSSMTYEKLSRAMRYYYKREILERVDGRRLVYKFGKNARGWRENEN
The conditions noted are these: protein: recombinant; tags: N-terminal GST; dsDNA, one strand shown. The method, boiled down: as §1

For a further test, the target named is SPI1 (Homo sapiens, UniProt P17947 1-270). The conditions noted are these: protein: recombinant; tags: N-terminal GST; dsDNA, one strand shown. The method, boiled down: as §1
Another test deals with SPIB (Homo sapiens, UniProt Q01892 1-262). The conditions noted are these: protein: recombinant; tags: N-terminal GST; dsDNA, one strand shown. Put shortly:
as §1

A further test concerns the target T6, ELK3 (Homo sapiens, UniProt P41970 1-407).
T6 sequence: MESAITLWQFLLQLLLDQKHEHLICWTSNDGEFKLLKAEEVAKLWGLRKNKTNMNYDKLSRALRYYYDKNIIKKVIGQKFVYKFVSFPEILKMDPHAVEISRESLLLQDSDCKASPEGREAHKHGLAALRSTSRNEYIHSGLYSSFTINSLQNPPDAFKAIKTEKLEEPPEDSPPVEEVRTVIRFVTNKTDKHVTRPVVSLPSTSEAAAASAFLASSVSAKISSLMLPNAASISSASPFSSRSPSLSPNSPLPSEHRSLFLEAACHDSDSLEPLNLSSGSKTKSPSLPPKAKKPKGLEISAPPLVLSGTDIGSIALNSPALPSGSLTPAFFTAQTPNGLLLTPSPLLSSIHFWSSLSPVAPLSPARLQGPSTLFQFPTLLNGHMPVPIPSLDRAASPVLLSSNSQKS
The conditions noted are these: protein: recombinant; tags: N-terminal GST; dsDNA, one strand shown. Put shortly:
as §1

The target in a further test is T7, FEV (Homo sapiens, UniProt Q99581 1-238).
T7 sequence: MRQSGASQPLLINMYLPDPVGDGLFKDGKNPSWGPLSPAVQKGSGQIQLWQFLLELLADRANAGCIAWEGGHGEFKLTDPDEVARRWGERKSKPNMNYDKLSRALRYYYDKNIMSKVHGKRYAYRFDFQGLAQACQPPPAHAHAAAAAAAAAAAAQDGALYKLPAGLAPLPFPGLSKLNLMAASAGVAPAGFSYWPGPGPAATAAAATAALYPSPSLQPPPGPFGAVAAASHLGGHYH
Conditions: protein: recombinant; tags: N-terminal GST; dsDNA, one strand shown. The method, boiled down:
as §1

A further test concerns the target ETV5 (Homo sapiens, UniProt P41161 1-510). The conditions noted are these: protein: recombinant; tags: N-terminal GST; dsDNA, one strand shown. Put shortly:
as §1

For the next test, the target named is HSF1 (Homo sapiens, UniProt Q00613 1-529). The conditions noted are these: protein: recombinant; tags: N-terminal GST; chain copies: 3; dsDNA, one strand shown. The method, boiled down:
as §1

The next test has as its target T8, SPIC (Homo sapiens, UniProt Q8N5J4 1-248).
T8 sequence: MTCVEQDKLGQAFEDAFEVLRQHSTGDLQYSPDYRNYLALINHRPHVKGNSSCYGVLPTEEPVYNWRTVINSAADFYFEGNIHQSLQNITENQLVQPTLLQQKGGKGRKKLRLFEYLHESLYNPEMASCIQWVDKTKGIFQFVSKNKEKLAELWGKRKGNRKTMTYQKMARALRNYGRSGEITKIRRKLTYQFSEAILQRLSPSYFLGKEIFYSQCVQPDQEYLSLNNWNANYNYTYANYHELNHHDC
Conditions: protein: recombinant; tags: N-terminal GST; dsDNA, one strand shown. The method, boiled down:
as §1

The target in a further test is ELF4 (Homo sapiens, UniProt Q99607 1-663). Conditions: protein: recombinant; tags: N-terminal GST; dsDNA, one strand shown. The method, boiled down: as §1
Sequence of ELF4 (Q99607 whole entry): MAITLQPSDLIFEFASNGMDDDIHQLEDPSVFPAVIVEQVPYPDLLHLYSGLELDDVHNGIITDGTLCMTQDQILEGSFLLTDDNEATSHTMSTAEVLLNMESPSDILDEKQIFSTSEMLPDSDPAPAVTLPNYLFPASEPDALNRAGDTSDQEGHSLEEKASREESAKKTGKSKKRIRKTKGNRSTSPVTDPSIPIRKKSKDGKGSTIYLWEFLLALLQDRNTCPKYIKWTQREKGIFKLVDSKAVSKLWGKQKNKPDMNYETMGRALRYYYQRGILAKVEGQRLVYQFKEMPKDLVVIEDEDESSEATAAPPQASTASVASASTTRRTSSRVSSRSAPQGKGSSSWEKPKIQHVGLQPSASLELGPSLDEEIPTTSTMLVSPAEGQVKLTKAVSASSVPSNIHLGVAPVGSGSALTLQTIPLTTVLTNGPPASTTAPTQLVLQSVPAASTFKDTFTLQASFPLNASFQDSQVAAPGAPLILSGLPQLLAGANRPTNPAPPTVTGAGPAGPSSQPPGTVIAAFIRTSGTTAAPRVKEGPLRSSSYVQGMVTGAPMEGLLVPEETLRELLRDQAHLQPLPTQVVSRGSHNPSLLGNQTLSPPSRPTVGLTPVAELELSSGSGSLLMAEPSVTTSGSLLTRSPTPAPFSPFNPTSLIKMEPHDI
A further test deals with T9, ELK4 (Homo sapiens, UniProt P28324-2 1-405).
T9 sequence: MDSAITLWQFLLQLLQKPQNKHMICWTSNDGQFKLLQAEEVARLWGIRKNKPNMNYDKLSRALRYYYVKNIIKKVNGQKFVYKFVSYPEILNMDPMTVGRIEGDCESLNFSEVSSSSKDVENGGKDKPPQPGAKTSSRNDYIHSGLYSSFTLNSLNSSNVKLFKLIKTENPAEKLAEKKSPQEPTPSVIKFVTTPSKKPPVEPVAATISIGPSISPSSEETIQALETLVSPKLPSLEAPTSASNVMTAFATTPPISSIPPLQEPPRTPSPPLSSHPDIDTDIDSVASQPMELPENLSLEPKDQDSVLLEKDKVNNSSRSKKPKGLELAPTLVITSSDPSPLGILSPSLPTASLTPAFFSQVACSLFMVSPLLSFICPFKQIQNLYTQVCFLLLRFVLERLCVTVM
The conditions noted are these: protein: recombinant; tags: N-terminal GST; dsDNA, one strand shown. The method, boiled down: as §1

The target of a further test is T10, ETV2 (Homo sapiens, UniProt O00321 1-342).
T10 sequence: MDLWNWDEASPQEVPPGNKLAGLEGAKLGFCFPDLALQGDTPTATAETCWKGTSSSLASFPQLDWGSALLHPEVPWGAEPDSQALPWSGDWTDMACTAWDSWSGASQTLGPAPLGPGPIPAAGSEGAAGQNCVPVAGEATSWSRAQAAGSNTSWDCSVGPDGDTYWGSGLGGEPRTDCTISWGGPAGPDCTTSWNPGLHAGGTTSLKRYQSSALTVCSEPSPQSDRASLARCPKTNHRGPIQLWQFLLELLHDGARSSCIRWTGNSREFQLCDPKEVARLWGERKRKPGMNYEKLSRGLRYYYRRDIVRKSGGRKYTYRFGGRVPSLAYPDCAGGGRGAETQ
The conditions noted are these: protein: recombinant; tags: N-terminal GST; dsDNA, one strand shown. The method, boiled down:
as §1

The next test has as its target T11, ELF3 (Homo sapiens, UniProt P78545 1-371).
T11 sequence: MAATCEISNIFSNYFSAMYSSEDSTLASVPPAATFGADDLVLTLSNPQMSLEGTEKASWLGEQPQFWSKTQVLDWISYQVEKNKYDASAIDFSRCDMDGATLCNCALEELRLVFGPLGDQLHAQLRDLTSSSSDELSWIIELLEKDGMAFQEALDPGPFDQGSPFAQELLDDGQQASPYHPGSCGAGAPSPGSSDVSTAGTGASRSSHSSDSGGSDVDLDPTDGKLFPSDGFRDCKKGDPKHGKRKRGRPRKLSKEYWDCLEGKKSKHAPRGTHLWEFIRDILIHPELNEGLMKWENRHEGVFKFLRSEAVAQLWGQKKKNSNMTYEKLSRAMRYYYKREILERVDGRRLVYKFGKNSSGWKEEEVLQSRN
The conditions noted are these: protein: recombinant; tags: N-terminal GST; dsDNA, one strand shown. The method, boiled down:
as §1

The next test addresses ETV1 (Homo sapiens, UniProt P50549 1-477). The conditions noted are these: protein: recombinant; tags: N-terminal GST; dsDNA, one strand shown. Put shortly:
as §1

Sequence of SPIB (Q01892 whole entry): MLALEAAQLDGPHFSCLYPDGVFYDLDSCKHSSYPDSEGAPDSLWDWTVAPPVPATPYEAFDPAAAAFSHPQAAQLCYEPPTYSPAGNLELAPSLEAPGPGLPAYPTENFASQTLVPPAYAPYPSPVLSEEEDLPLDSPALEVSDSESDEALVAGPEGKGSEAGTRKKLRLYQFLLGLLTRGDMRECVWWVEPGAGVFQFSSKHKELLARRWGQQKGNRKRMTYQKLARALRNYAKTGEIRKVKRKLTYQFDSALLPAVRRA
Sequence of HSF1 (Q00613 whole entry): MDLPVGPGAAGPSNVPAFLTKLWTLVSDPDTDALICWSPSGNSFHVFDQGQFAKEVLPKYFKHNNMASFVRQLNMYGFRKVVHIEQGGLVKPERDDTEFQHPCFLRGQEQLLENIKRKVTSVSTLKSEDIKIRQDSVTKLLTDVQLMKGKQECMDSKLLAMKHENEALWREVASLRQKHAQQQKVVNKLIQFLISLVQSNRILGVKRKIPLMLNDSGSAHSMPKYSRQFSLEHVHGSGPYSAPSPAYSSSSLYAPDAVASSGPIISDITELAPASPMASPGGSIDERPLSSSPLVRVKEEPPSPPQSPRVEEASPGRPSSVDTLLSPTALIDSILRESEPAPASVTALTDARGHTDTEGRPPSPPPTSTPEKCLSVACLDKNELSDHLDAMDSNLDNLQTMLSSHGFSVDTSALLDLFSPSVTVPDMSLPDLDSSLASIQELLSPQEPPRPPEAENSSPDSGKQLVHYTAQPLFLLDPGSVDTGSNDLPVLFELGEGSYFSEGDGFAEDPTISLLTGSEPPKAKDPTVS
Sequence of ETV1 (P50549 whole entry): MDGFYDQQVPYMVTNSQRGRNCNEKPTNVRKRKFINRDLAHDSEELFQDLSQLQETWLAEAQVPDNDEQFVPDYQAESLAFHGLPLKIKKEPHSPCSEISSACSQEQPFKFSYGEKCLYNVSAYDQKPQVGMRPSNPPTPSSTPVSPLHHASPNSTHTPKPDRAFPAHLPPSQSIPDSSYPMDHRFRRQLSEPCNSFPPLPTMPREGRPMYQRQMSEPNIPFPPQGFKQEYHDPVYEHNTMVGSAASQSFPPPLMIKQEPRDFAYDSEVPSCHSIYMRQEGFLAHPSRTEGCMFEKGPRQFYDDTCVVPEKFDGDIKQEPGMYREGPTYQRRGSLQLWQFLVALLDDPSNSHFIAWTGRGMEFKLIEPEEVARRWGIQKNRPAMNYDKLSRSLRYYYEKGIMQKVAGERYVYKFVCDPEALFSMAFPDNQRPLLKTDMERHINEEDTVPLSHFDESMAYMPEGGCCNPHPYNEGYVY
Sequence of ETV5 (P41161 whole entry): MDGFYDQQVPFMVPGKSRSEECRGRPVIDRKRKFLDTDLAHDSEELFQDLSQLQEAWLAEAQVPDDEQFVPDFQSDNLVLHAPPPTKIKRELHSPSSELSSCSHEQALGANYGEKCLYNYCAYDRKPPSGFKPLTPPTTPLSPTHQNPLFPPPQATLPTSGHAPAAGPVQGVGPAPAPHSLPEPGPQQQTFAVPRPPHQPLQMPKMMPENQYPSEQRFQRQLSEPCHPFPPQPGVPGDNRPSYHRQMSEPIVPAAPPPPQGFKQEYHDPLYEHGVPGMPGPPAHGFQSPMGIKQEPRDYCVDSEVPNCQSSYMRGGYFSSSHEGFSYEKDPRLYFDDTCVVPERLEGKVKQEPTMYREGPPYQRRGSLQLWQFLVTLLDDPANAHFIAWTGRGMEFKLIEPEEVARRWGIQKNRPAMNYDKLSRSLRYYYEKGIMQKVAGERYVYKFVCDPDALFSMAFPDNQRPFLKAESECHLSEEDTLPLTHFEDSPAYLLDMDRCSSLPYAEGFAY

For CCACGC, the binding signal with FLI1 was 1.28 fold enrichment (6-mer frequency, TF over GST control); with ELK1 it was 1.2 fold enrichment (6-mer frequency, TF over GST control); with GABPA, 1.28 fold enrichment (6-mer frequency, TF over GST control); in the test with ERG, 1.16 fold enrichment (6-mer frequency, TF over GST control); with ELF1, 1.22 fold enrichment (6-mer frequency, TF over GST control); in the test with EHF, 1.12 fold enrichment (6-mer frequency, TF over GST control). In addition, the binding signal was 1.07 fold enrichment (6-mer frequency, TF over GST control) with SPI1; 1.14 fold enrichment (6-mer frequency, TF over GST control) with SPIB; 1.31 fold enrichment (6-mer frequency, TF over GST control) with ELK3; 1.2 fold enrichment (6-mer frequency, TF over GST control) in the test with FEV; 1.15 fold enrichment (6-mer frequency, TF over GST control) with ETV5; 1.05 fold enrichment (6-mer frequency, TF over GST control) in the test with HSF1. Besides, the binding signal is 1.14 fold enrichment (6-mer frequency, TF over GST control) with SPIC; 1.22 fold enrichment (6-mer frequency, TF over GST control) with ELF4; 1.19 fold enrichment (6-mer frequency, TF over GST control) in the test with ELK4; 1.14 fold enrichment (6-mer frequency, TF over GST control) with ETV2; 1.24 fold enrichment (6-mer frequency, TF over GST control) in the test with ELF3; 1.24 fold enrichment (6-mer frequency, TF over GST control) in the test with ETV1.
